We go through 40 compounds from PubChem BioAssay (Tox21).

Several values for one entry are separate records, joined by “and”; a condition that tells them apart may be missing. Identical values can stand only once. Results filed as inconclusive are left out. More than one record can exist for a structure, and the calls need not agree. Activity calls are given as the source filed them. Calls come from the whole dose curve; as a rule, active = well fitted activation curve with a large enough effect in the signal ratio in the repeat runs (not every such curve was filed as active); inconclusive = weak or mixed curves; inactive = flat fitted curve, though single readings scatter; the % refers to the signal ratio.
% is set by controls: 0 for no effect and ±100 for the full control effect; potency is the fitted concentration of half-maximal effect.

The experiment can be described thus: qHTS assay to identify small molecule agonists of H2AX (AID 1224845). The settings on record: CHO-K1 phospho-H2AX Ser139 HTRF, 3 h; series mostly up to 154 µM; activation (H2AX phosphorylation): at the top concentration. The text has this: National Center for Advancing Translational Sciences [NCATS]
NIH Chemical Genomics Center [NCGC]
U.S. Environmental Protection Agency [EPA]
National Institutes of Environmental Health Sciences [NIEHS]
National Toxicology Program [NTP]
U.S. Food and Drug Administration [FDA]
HTRF phospho-H2AX (Ser139) assay (Cisbio Bioassays, US) enables the quantitative detection of the histone variant H2AX when phosphorylated on serine 139. When double-stranded DNA breaks, either by ionizing radiation or endogenous physiological processes, H2AX becomes phosphorylated at Ser139. This phospho-Ser139 serves as a sensitive biomarker for the detection of such breaks, localizing the site of DNA repair. So, HTRF phospho-H2AX Ser139 is a pertinent assay to study genome stability, the cell cycle, DNA repair, and it serves as a biomarker for cancer, and to understand aging. Wild type CHO-K1 cells were used to identify the inducers of Phospho-H2AX Ser 139 from the Tox21 10K compound collections.
Tox21 Assay Protocol Summary:
The CHO-K1 cells suspended in culture medium containing 10% FBS were dispensed at 1000 cells/ 3 ul/well in 1536-well white wall/solid bottom plates (Greiner Bio-One North America, NC) using a Multidrop Combi (Thermo Fisher Scientific Inc., Waltham, MA). After the assay plates were incubated at 37C overnight, 23 nl of compounds at 15 concentrations (from 5-48 columns) or positive control (from 1 to 4 columns) were transferred to the assay plates using a Pintool station (Wako, San Diego, CA) into each well resulting in a final DMSO concentration of 0.76%. After 3hr incubation at 37C, 1 uL/well Supplemented Lysis buffer (diluted 100 fold blocking reagent in lysis buffer) (HTRF Phospho-H2A.X (S139) Assay kit from Cisbio US Inc., Bedford, MA) was added using a Flying Reagent Dispenser (FRD) (Aurora Discovery, CA). After 10sec spin at 1000 rpm in a plate centrifuge, the assay plates were incubated at room temperature for 30 min. Then followed by the addition of 1 uL/well detection buffer (containing a mixture of two antibodies, one labeled with cryptate, Anti pH2AX (S139)-K and another labeled with d2, Anti H2AX-d2) using FRD. After incubation at room temperature for 24 hr, the time resolved fluorescence at excitation 320 nm and emissions at 665 nm and 620 nm was measured using an Envision plate reader (PerkinElmer, Waltham, MA).
On the technique in general: Quantitative high-throughput screening tests each substance at several concentrations.
In the case of `CCCOCC(=Nc1ccc(Cl)cc1C(F)(F)F)n1ccnc1`, the “activation (H2AX phosphorylation)” value was -0.842% (inactive). On the same count and under the same terms, the result for `N#CCCSCCC#N` reads -2.38% (inactive); that for `ClC1=C(Cl)[C@]2(Cl)[C@H]3[C@H]([C@H]4C=C[C@H]3C4)[C@@]1(Cl)C2(Cl)Cl`, -4.33% (inactive); that for `CCSC(C)CC1CC(=O)C(/C(CC)=N/OC/C=C/Cl)=C(O)C1` (stereo not given), 0.495% [at 70.9 µM] (inactive). Still for that read-out and setting: the result for `CCC(C)c1cc(C(C)(C)C)cc(-n2nc3ccccc3n2)c1O` (stereo not given) reads -1.47% [at 70.9 µM] (inactive); that for `Cc1cc(Cl)ccc1O[C@H](C)C(=O)O`, -1.07% (inactive); that for `C[C@]12Cc3nonc3C[C@@H]1CC[C@@H]1[C@@H]2CC[C@@]2(C)[C@H]1CC[C@]2(C)O`, 0.43% [at 70.9 µM] (inactive).

As to `Cc1cc(C)cc(OP(=O)(Oc2cc(C)cc(C)c2)Oc2cc(C)cc(C)c2)c1`, the “activation (H2AX phosphorylation)” value was -4.15% (inactive). Still for that read-out and setting: the result for `O=c1[nH]c2ccccc2n1C1CCN(CCCC(c2ccc(F)cc2)c2ccc(F)cc2)CC1` reads 4.15% [at 70.9 µM] (inactive). Turning to `O=C(CCl)C(Cl)Cl`, the Potency was 40.5 µM (active). For `COCC(=O)N(c1c(C)cccc1C)[C@H](C)C(=O)OC`, the “activation (H2AX phosphorylation)” value is 2.17% (inactive). Still for that read-out and setting: for `Cc1ccc(C(=O)Cl)cc1` the value was 0.587% (inactive); for `COc1ccc(OC)c(CC(C)N)c1` (stereo not given), -5.51% (inactive).

Consider `ClCCN1CCOCC1`, for which the “activation (H2AX phosphorylation)” value is 5.71% (inactive). The same measure, in the same setting: the result for `N#C/C=C/c1ccccc1` reads -0.171% (inactive). Take `CC(c1ccc(O)cc1)c1ccc(O)cc1`: the Potency entry is “inactive and 56.6 µM (active)”. With `COP(=O)(CCC(=O)NCO)OC`, the “activation (H2AX phosphorylation)” value is -0.118% (inactive). For the compound `COC12CC[C@@]3(C[C@@H]1C(C)(O)C(C)(C)C)[C@H]1Cc4ccc(O)c5c4[C@@]3(CCN1CC1CC1)[C@H]2O5` (stereo not given in full), the Potency is 56.3 µM (active). Consider `CC(C)N1C(=O)N(c2ccccc2)CSC1=NC(C)(C)C`, for which the “activation (H2AX phosphorylation)” value was -2.13% (inactive). In the case of `CCC[CH2][Sn]([CH2]CCC)([CH2]CCC)[O]C(=O)c1ccccc1`, the Potency is 0.505 µM (active).

Consider `N#Cc1ccc(O)cc1`, for which the “activation (H2AX phosphorylation)” value is 1.76% (inactive). Same read-out and setting: for `CCCCCCCCCCBr` the value was -2.38% (inactive); for `CC(=O)OC1(c2ccccc2)CCN(CCc2ccccc2)CC1`, 1.4% (inactive). Same read-out and setting: the result for `CSCCCN=C=S` reads 1.56% (inactive); that for `CC(=O)c1ccc(-c2ccccc2)cc1`, -3.66% (inactive). The same measure, in the same setting: the result for `CC(=O)Nc1ccc2c(c1)Cc1ccccc1-2` reads 0.0894% (inactive); that for `CC1(C)CN=C(NN=C(/C=C/c2ccc(C(F)(F)F)cc2)/C=C/c2ccc(C(F)(F)F)cc2)NC1`, -11% (inactive). In the case of `Clc1ccc(C(Cl)(Cl)Cl)c(Cl)c1`, the “activation (H2AX phosphorylation)” value was 4.09% (inactive). As for `COc1cc(C=O)cc2c1[C@H](COC(N)=O)[C@]1(OC(C)=O)ON2C[C@H]2[C@@H]1N2C(C)=O`, the Potency is 63.5 µM (active). For the compound `Clc1ccc(Oc2ccccc2)cc1`, the “activation (H2AX phosphorylation)” value is 5.81% (inactive). Same read-out and setting: the result for `O=C(NC(=O)c1c(F)cccc1F)Nc1cc(Cl)c(OC(F)(F)C(F)F)c(Cl)c1` reads -1.73% (inactive). On the same count and under the same terms, the result for `BrCBr` reads 0.438% (inactive); that for `N#C/C=C/C#N`, 5.08% (inactive). As for `CC(=[OH+])/C=C(/C)[O-].CC(=[OH+])/C=C(\C)[O-].CC(=[OH+])/C=C(\C)[O-].[Al]`, the “activation (H2AX phosphorylation)” value was 3.25% (inactive). Take `C[CH2][Hg][N]1C(=O)C2C(C1=O)C1(Cl)C(Cl)=C(Cl)C2(Cl)C1(Cl)Cl` (stereo not given): the Potency is 10.7 µM (active). For `CN(C)C1CSSSC1`, the “activation (H2AX phosphorylation)” value is 1.1% (inactive).

Turning to `O=C(Cl)c1ccc(Cl)cc1`, the “activation (H2AX phosphorylation)” value was 1.12% (inactive).

Take `CC(C)OC(=S)S`: the Potency was 35.7 µM (active).

For `CC[C@H](C)[C@H]1O[C@]2(C=C[C@@H]1C)C[C@@H]1C[C@@H](C/C=C(\C)[C@@H](O[C@H]3C[C@H](OC)[C@@H](O[C@H]4C[C@H](OC)[C@@H](O)[C@H](C)O4)[C@H](C)O3)[C@@H](C)/C=C/C=C3\CO[C@@H]4[C@H](O)C(C)=C[C@@H](C(=O)O1)[C@]34O)O2`, the “activation (H2AX phosphorylation)” value was 1.45% [at 70.9 µM] (inactive). On the same count and under the same terms, for `CC(C)(COCC1CO1)COCC1CO1` (stereo not given) the value was 2.08% (inactive).
